Compound activity (PubChem BioAssay)
BL2 CD40 inh – CD40 pathway inhibition in BL2 cells; BL2 NF-kB luciferase reporter, CD40L-induced, 4 h; inhibition, % at 10 µM; 0.94% of 83,000 active; AID 1053188;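 active = mean inhibition of at least 50% with a set share of replicates also reaching that level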;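 also: 0% = neutral control wells and 100% = IKK inhibitor VII at 50 µM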
* marks the source's active call; other numbers are inactive results; [ ] = another dose, or the depositor's remark. Many of the other results were omitted from the sample, so hits are more common in it than they were.

How did COc1ccc(-c2ccc([C@H]3[C@@H](C#N)N(C(=O)c4cccc(F)c4)[C@H]3CO)cc2)cc1 do in these assays?
BL2 CD40 inh: 57*[25 µM]

How did COc1cc(/C=C/c2ccc(OC)cc2OC)cc(OC)c1 do in these assays?
BL2 CD40 inh: -22[25 µM]

Results for S=C(Nc1ccccc1Oc1ccccc1)NC1CCCC1 ?
BL2 CD40 inh: 9

Results for CSc1nc2ccccc2s1 ?
BL2 CD40 inh: 2

How did C[C@@H]1CN([C@H](C)CO)C(=O)c2c(c3ccccc3n2C)-c2ccccc2CO[C@@H]1CN(C)CC1CC1 do in these assays?
BL2 CD40 inh: 22

What do the screens show for `C[C@H](CO)N1C[C@H](C)[C@H](CN(C)C(=O)Cc2ccccc2)Oc2ncc(C3=CCCCC3)cc2C1=O`?
BL2 CD40 inh: -2[25 µM]

Results for C[C@@H]1CN([C@H](C)CO)C(=O)c2c(c3ccccc3n2C)-c2ccccc2CO[C@H]1CN(C)Cc1cccc(C(F)(F)F)c1 ?
BL2 CD40 inh: 76*[25 µM]

How did CN1[C@H](C(=O)NCCc2ccccc2)[C@@H](CO)[C@@H]2Cn3c(cccc3=O)[C@@H]21 do in these assays?
BL2 CD40 inh: -3[25 µM]

How did COc1ccccc1S(=O)(=O)N[C@@H]1CC[C@@H](CCNC(=O)C2CCCC2)O[C@H]1CO do in these assays?
BL2 CD40 inh: 9

Results for CCCNC(=O)N1[C@@H]2Cn3c(cccc3=O)[C@H]1[C@@H](C(=O)N1CCC(Cc3ccccc3)CC1)[C@@H]2CO ?
BL2 CD40 inh: -11[25 µM]

How did Cc1ccc2nc(-c3cc(-c4ccccc4)no3)cn2c1 do in these assays?
BL2 CD40 inh: 63*

How did COc1ccc(OC)c2sc(N(CCCN(C)C)C(=O)CCS(=O)(=O)c3ccccc3)nc12 do in these assays?
BL2 CD40 inh: 81*

What do the screens show for `C[C@@H](NC(=O)[C@@H]1[C@@H](CO)[C@@H]2Cn3c(cccc3=O)[C@H]1N2C(=O)C1CCCC1)c1ccccc1`?
BL2 CD40 inh: 11

What do the screens show for `Oc1ccc(Cc2ccccc2)c2cccnc12`?
BL2 CD40 inh: 83*

Results for COc1cccc(NC(=O)N(C)C[C@H]2OCc3ccccc3-c3ccccc3C(=O)N([C@@H](C)CO)C[C@H]2C)c1 ?
BL2 CD40 inh: -15[25 µM]

How did CN(C)c1ccc(C(=O)c2ccccc2C(=O)O)cc1[N+](=O)[O-] do in these assays?
BL2 CD40 inh: 11

Results for COc1ccccc1-c1ccc2n(c1=O)C[C@@H]1[C@@H](CO)[C@H](C(=O)N(C)C)[C@H]2N1C(=O)c1cccnc1 ?
BL2 CD40 inh: -6[25 µM]

What do the screens show for `COCC(=O)NC[C@H]1N[C@H](CO)[C@H]1c1ccc(C2=CCCC2)cc1`?
BL2 CD40 inh: -12

What do the screens show for `CN(C)Cc1csc(NC(=O)Nc2cccc(Cl)c2)n1`?
BL2 CD40 inh: -13

What do the screens show for `Cc1onc(-c2ccccc2Cl)c1-c1nc(-c2ccccn2)no1`?
BL2 CD40 inh: 6

How did Cn1cnc(CCNC(=O)C[C@@H]2CC[C@@H]3[C@H](COC[C@H](O)CN3C(=O)Nc3ccc(C(F)(F)F)cc3)O2)c1 do in these assays?
BL2 CD40 inh: 5[25 µM]

What do the screens show for `O=C(Nc1ccc(C(F)(F)F)cc1)Nc1ccc2c(c1)[C@H]1C[C@@H](CC(=O)N3CCc4ccccc4C3)O[C@@H](CO)[C@H]1O2`?
BL2 CD40 inh: 65*[25 µM]

What do the screens show for `NNC(=O)CCN1CCCCC1`?
BL2 CD40 inh: 6

How did S=C(NC1CC1)N1CCc2ccccc2C1 do in these assays?
BL2 CD40 inh: 8

Results for O=C1C[C@@H](c2ccccc2)C(=O)N[C@@H](c2ccccc2)C/C=C\C[C@H](c2ccccc2)N1 ?
BL2 CD40 inh: -10[25 µM]

Results for N#C[C@H]1[C@@H](c2ccc(C#CC3(O)CCCC3)cc2)[C@H](CO)N1C(=O)C1CC1 ?
BL2 CD40 inh: 1

How did COc1cccc(C#Cc2ccc([C@@H]3[C@H](C#N)N(C(=O)C4CC4)[C@H]3CO)cc2)c1 do in these assays?
BL2 CD40 inh: -18

Results for CCCC(=O)O[C@]1(C(=O)CCl)[C@@H](C)C[C@H]2[C@@H]3CCC4=CC(=O)C=C[C@]4(C)[C@@]3(F)C(=O)C[C@@]21C ?
BL2 CD40 inh: 42

Results for O=C(Cc1ccncc1)Nc1ccc2c(c1)[C@H]1C[C@H](CC(=O)N3CCc4ccccc4C3)O[C@@H](CO)[C@H]1O2 ?
BL2 CD40 inh: 1[25 µM]

What do the screens show for `CO[C@@H]1CN(C)C(=O)c2cc(NC(=O)c3ccc(F)cc3)ccc2OC[C@@H](C)N(C(=O)CC2CC2)C[C@@H]1C`?
BL2 CD40 inh: 7[25 µM]

How did CC(C)C(=O)NC(c1ccc([N+](=O)[O-])cc1)c1c(O)ccc2ccccc12 (stereo unspecified) do in these assays?
BL2 CD40 inh: 11

How did COc1cccc(NC(=O)N2CC(=O)N3[C@H](CO)[C@@H](c4ccc(C#CCC5CCCC5)cc4)[C@H]3C2)c1 do in these assays?
BL2 CD40 inh: 64*[25 µM]

What do the screens show for `CC[C@@H]1C/C=C\C[C@H](c2ccc(OC)cc2OC)NC(=O)[C@H](C)CC(=O)N1`?
BL2 CD40 inh: -2[25 µM]

Results for C[C@@H]1CN([C@@H](C)CO)C(=O)c2cc(NC(=O)Cc3cn(C)c4ccccc34)ccc2O[C@H]1CN(C)S(C)(=O)=O ?
BL2 CD40 inh: -4

How did COc1cccc(C#Cc2ccc([C@@H]3[C@@H](C#N)N(C(=O)c4ccccn4)[C@H]3CO)cc2)c1 do in these assays?
BL2 CD40 inh: -23[25 µM]

What do the screens show for `COc1cc(CN2CC3(CCN(C(=O)c4cccnc4)CC3)c3c([nH]c4cc(OC)ccc34)[C@@H]2CO)cc(OC)c1`?
BL2 CD40 inh: -2[25 µM]

Results for Cc1cc(N)c2ccccc2n1 ?
BL2 CD40 inh: 3

How did CO[C@@H]1CN(C)C(=O)c2ccc(NC(=O)C3CCC3)cc2OC[C@H](C)N(C)C[C@H]1C do in these assays?
BL2 CD40 inh: -4

Results for COc1ccc2c3c([nH]c2c1)[C@@H](CO)N(Cc1ccccc1)CC31CN(C(=O)c2ccccn2)C1 ?
BL2 CD40 inh: 3[25 µM]

How did CN1c2ccc(-c3ccccc3F)cc2[C@@H]2[C@@H](CCN2C(=O)Cc2ccccn2)[C@@H]1CO do in these assays?
BL2 CD40 inh: -16[25 µM]

Results for C[C@@H]1CN(C)C(=O)Cc2cc(N(C)C)ccc2O[C@H]1CN(C)S(C)(=O)=O ?
BL2 CD40 inh: 8

How did C[C@@H]1CN([C@H](C)CO)C(=O)c2ccccc2-c2ccccc2CO[C@@H]1CN(C)Cc1cccc(C(=O)O)c1 do in these assays?
BL2 CD40 inh: -22[25 µM]

How did COc1ccc(C[C@H]2CCn3cc(nn3)COC[C@H](c3ccccc3)NC2=O)cc1 do in these assays?
BL2 CD40 inh: 10[25 µM]

How did c1ccc(OCCNc2ccn3nc(-c4ccccc4)cc3n2)cc1 do in these assays?
BL2 CD40 inh: -62

Results for CCCN1[C@H](CO)[C@H](c2ccc(-c3ccccc3F)cc2)[C@@H]1CNC(=O)C1CCC1 ?
BL2 CD40 inh: 10[25 µM]

Results for CC(=O)N(C)C[C@@H]1Oc2c(NC(=O)NC(C)C)cccc2C(=O)N(C)C[C@H]1C ?
BL2 CD40 inh: 1

How did COC(=O)c1ccc2nc(NC(=O)C(C)(C)C)sc2c1 do in these assays?
BL2 CD40 inh: 79*

Results for N=c1cc(C2(O)CCCCC2)n2c(nc3ccccc32)s1 ?
BL2 CD40 inh: 66*

What do the screens show for `CSc1nsc(SC)c1C(N)=O`?
BL2 CD40 inh: 78*

Results for C/C=C/c1ccc([C@@H]2[C@@H](CO)N(C(C)=O)[C@@H]2CN(C)C(=O)CN(C)C)cc1 ?
BL2 CD40 inh: -5

Results for C[C@H](CO)N1C[C@H](C)[C@@H](CN(C)C(=O)Cc2ccccc2)OCc2ccccc2-c2ccccc2C1=O ?
BL2 CD40 inh: -14[25 µM]

Results for O=C(NCc1ccc2c(c1)OCO2)c1cccc(N2CCCC2=O)c1 ?
BL2 CD40 inh: 0

Results for Cn1cc(/C=N/Nc2ccccc2)c2ccccc21 ?
BL2 CD40 inh: -3

What do the screens show for `Cc1ccc(-c2nnc(NC(=O)c3ccc([N+](=O)[O-])o3)o2)c(C)c1`?
BL2 CD40 inh: -4

What do the screens show for `C[C@@H]1CN([C@H](C)CO)C(=O)c2c(c3ccccc3n2C)-c2ccccc2CO[C@@H]1CN(C)Cc1ccc(C(F)(F)F)cc1`?
BL2 CD40 inh: 6
